# Laboratory results taken from PubChem BioAssay (NCI).
# About 83,000 compounds went through this panel and 20% of them were active in at least one assay; those are over-represented in the sample as a whole.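 Step 1: grow cells in 96-well plates. Step 2: add test compound at a single concentration. Step 3: incubate 48 h. Step 4: record percent growth.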 Values without a mark were called inactive. Calls of active or inactive are those of the source. How the source made its calls: active means growth percent below 10; inactive means the rest.
# Tests used:
# Assay in all cases: NCI-60 one-dose screen, 48 h (100 = growth as untreated, 0 = no growth, -100 = all killed)
# Settings in all cases: 10 µM unless noted
# HCT-15 colon = test system: HCT-15 colon
# HT29 colon = test system: HT29 colon
# SNB-75 CNS = test system: SNB-75 CNS
# SNB-19 CNS = test system: SNB-19 CNS
# U251 CNS = test system: U251 CNS
# PC-3 prostate = test system: PC-3 prostate
# SK-MEL-5 melanoma = test system: SK-MEL-5 melanoma
# UACC-62 melanoma = test system: UACC-62 melanoma
# LOX IMVI melanoma = test system: LOX IMVI melanoma
# SK-MEL-28 melanoma = test system: SK-MEL-28 melanoma
Compound,growth (HCT-15 colon),growth (HT29 colon),growth (SNB-75 CNS),growth (SNB-19 CNS),growth (U251 CNS),growth (PC-3 prostate),growth (SK-MEL-5 melanoma),growth (UACC-62 melanoma),growth (LOX IMVI melanoma),growth (SK-MEL-28 melanoma)
C/C(=N\NC(=S)Nc1ccc(Br)cc1)c1cc2ccccc2oc1=O,10%,90.3%,17.5%,35.2%,17.8%,26.7%,-24.7% (active),-20.5% (active),14%,21.6%
COc1ccc(-c2nc3cc(Cl)c(Cl)cc3n2CC(=O)N=Nc2c(O)[nH]c3ccccc23)cc1,30.6%,78.9%,60%,91.3%,71%,76.1%,53.6%,68.1%,9.62% (active),74.7%
Clc1ccc(-c2csc(N/N=C/c3nc4ccccc4n3C3CC3)n2)cc1,90.5%,99.8%,82.4%,98.3%,97.2%,98.4%,97.1%,98.4%,,101%
COc1ccc(-c2nc(SCCC(C)C)nc(N/N=C\c3ccc(O)cc3)c2C#N)cc1,28.2%,107%,77.2%,60.1%,29.4%,72.4%,89.2%,93.9%,,95%
O=S(=O)(NC1CC2CCC1C2)c1ccc2c(c1)C(=NO)c1cc(S(=O)(=O)NC3CC4CCC3C4)ccc1-2 (stereo not drawn),31.2%,22.3%,37.2%,63.3%,-64.2% (active),59.2%,93%,71%,-90.5% (active),92.3%
COc1cc(O)c2c(c1)/C=C/C[C@H](O)[C@H](O)C(=O)/C=C\C[C@H](C)OC2=O,-47.5% (active),1.76% (active),-2.99% (active),52.3%,34.6%,42.6%,-57.9% (active),-16.3% (active),-42.7% (active),-3.57% (active)
CN1CCN(c2ccc3c(C(N)=O)c(NC(=O)c4ccc(C(C)(C)C)cc4)sc3c2)CC1,16.4%,20.4%,81.6%,76.2%,59.1%,79.2%,89.7%,99.5%,-53.3% (active),90%
O=C1NC(=O)c2c1c1c3ccccc3ccc1c1[nH]c3ccccc3c21,13.4%,13.4%,-7.05% (active),3.4% (active),11.1%,1.07% (active),-18.1% (active),15.2%,,18.9%
Cc1ccc(-c2csc(N/N=C/c3nc4ccccc4n3C3CC3)n2)cc1,80.6%,92.2%,22%,81.2%,43.8%,61.6%,5.51% (active),95.1%,,103%
O=C(c1ccc(O)cc1)[C@@H]1[C@@H]2CCCN2[C@@]2(C(=O)N(C(=O)c3ccc(F)cc3)c3ccccc32)[C@H]1c1ccc(F)cc1,86.6%,104%,73.5%,93.3%,94.3%,78.3%,95%,75.4%,,99.2%
COc1ccc(-c2nnc(/N=C3/C(=O)Nc4ccc(Br)cc43)o2)cc1,91.3%,113%,90%,97.8%,107%,104%,98.8%,95.7%,,102%
O=C1c2c(c3c4cccnc4[nH]c3c3ccc4ccccc4c23)C(=O)N1CCN1CCOCC1,47.5%,53.3%,68%,55.6%,51.6%,62.1%,43.9%,57.7%,,92.9%
CCN1C(=O)N(CC)C2SC(N/N=C/C=C/c3ccccc3OC)=NC21 (stereo not drawn),13.7%,6.38% (active),18.8%,25.5%,18.1%,26.7%,13.2%,37.1%,5.74% (active),60.2%
